Bioassay records: PubChem BioAssay, National Center for Advancing Translational Sciences (NCATS)
In the library only some 5.5% were active in any assay of this set; here they are far more common.
MBNL1-CUG inh: inhibitors of human MBNL1 binding to CUG repeat RNA | Q9NR56 | TR-FRET MBNL1-His/biotin-(CUG)12 binding, 665/545 ratio | Potency, µM (top dose mostly 57.5 µM), actives largely listed as inhibitors | hit rate 0.036% among 280,000 | AID 2675; active means well fitted inhibition curve with a large enough effect in the signal ratio, with a control signal flat, not every such curve was filed as active; inconclusive means small, poorly fitted or top-dose-only effect, or effect the other way, or a change in a side signal; inactive means no such curve, though single readings can be large or run the other way; the % refers to the signal ratio
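TR-FRET between His-tagged MBNL1 and biotin-(CUG)12 RNA, detected with Tb anti-His antibody (0.055 ng/ul) and streptavidin-XL665 (5 nM), 60 min at room temperature. Compounds titrated 92 nM to 58 uM; 665/545 nm ratio normalized to buffer and complex controls.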
RORgamma inh: inhibitors of mouse ROR gamma transcriptional activity | P51450 | Drosophila S2 Gal4-RORgamma UAS-luciferase reporter, 20 h | Potency, µM (series often up to 53.6 µM), most hits filed as inhibitors | hit rate 5.4% among 310,000 | AID 2551; further: nearly all actives have a fitted effect of over 60% in size
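A Gal4/UAS one-hybrid system in insect cells: metallothionein-promoter Gal4–ROR gamma fusion plus Photinus luciferase reporter. Copper sulfate 700 uM final, 20 hr ambient incubation, luminescent detection after 10 min with reagent.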
CtBP-E1A inh: CtBP/E1A binding inhibition; AlphaScreen GST-E1A/His-CtBP binding, 1536-well; hits give low values; activity change, % (concentration not given with the values); hit rate 0.49% among 340,000; in the data active means activity change below about -65%; inconclusive means mostly about -30% to -63%
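GST-E1A and His-tagged CtBP (125 nM each as 5X stock) were preincubated with pin-transferred compound for 2 h at 37 °C in the dark, then glutathione donor and nickel acceptor beads were added for 1 h before AlphaScreen reading.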
Gal4-VP16 FLuc: inhibits Gal4-VP16 luciferase reporter, ROR gamma counter-screen; Drosophila S2 Gal4-VP16 UAS-luciferase, luminescence, 20 h; Potency, µM (series often up to 53.6 µM), most hits filed as inhibitors; hit rate 3.5% among 310,000; AID 2546;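 further: Gal4-VP16 expression switched on by copper sulfate through the metallothionein promoter; nearly all actives have a fitted effect of over 50% in size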
Six1-Eya2 blk: blocks human Six1 binding to Eya2; Q15475+O00167; AlphaScreen GST-Six1/His-Eya2 binding, biochemical; hits give low values; activity change, % (no concentration beside the values); hit rate 0.56% among 360,000; AID 651725; in the data active means activity change below about -65%; inconclusive means mostly about -30% to -63%
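Compounds are tested against tagged Six1 and Eya2 proteins bridged by glutathione donor and nickel acceptor beads; after a one-hour incubation at 37 °C without light, AlphaScreen emission is recorded.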
CBFb RUNX1 block: blocks binding between human CBF-beta and RUNX1; Q01196+Q13951; AlphaScreen CBFb-His/RUNX1-biotin binding, biochemical; Potency, µM (titrated, usually from 59.8 µM), hits mostly inhibitors; 230,000 tested, under 10 active
Target sequence (Q01196 whole entry, looked up): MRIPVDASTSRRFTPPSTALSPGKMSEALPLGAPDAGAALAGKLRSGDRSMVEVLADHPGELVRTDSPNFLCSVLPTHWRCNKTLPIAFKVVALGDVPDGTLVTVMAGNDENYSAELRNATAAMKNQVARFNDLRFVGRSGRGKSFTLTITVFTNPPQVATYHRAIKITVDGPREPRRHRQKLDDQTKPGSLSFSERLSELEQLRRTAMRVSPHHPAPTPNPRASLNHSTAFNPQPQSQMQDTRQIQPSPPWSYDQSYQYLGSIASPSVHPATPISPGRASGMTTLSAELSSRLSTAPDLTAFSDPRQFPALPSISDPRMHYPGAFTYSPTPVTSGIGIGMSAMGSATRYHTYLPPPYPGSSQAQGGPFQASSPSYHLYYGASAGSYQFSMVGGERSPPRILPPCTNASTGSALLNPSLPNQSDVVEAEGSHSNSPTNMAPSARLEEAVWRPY
Target sequence (Q13951 whole entry, looked up): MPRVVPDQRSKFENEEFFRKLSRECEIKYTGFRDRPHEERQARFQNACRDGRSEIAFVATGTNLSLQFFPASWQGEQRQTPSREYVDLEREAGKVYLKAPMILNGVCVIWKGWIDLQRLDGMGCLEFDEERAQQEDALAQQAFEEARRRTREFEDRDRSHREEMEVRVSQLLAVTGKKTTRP
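AlphaScreen binding: CBFb-His and RUNX1-biotin (30 nM each) preincubated 20 min, compound added for 15 min, then nickel and streptavidin beads for 90 min, all at room temperature. Disruption of the interaction by any mechanism counts as activity.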
Numbers stand for hits; i = inactive; ? = inconclusive; nt = not tested or not shown. Unless noted, the call rests on the fitted dose curve; in most records, active means well fitted curve in the direction sought with a large enough effect; inconclusive means small, poorly fitted or top-dose-only effect, or another doubt; inactive means no such curve, though single readings can be large; an effect the other way counts as inactive or inconclusive.

SMILES	MBNL1-CUG inh	RORgamma inh	CtBP-E1A inh	Gal4-VP16 FLuc	Six1-Eya2 blk	CBFb RUNX1 block
CCCCN(C(=O)c1ccccc1Br)C(c1ccc(OC)cc1)c1nc2ccccc2[nH]1 (configuration not stated)	nt	nt	i	nt	i	nt
COC(=O)c1c(-c2ccc(C)cc2)csc1NC(=S)NC(=O)c1ccc(F)cc1	i	2.5µM	i	5µM	i	i
Cc1cc(C)n2c(NC3CCCCC3)c(-c3ccccn3)nc2n1	nt	nt	?	nt	-78	nt
Cc1ccc(NCC(O)C(O)C(O)CO)c(N=Nc2ccccc2)c1C (configuration not stated)	?	i	nt	i	i	nt
COCCCn1c(=S)[nH]c2sc3c(c2c1=O)CCCC3	i	0.79µM	i	1µM	i	nt
COc1c2ccoc2nc2c(OC)c(O[C@@H]3O[C@H](C)[C@@H](O)[C@@H](O)[C@H]3O)ccc12	nt	i	nt	i	nt	i
O=C(N/N=C/C=C/c1ccccc1)c1ccc(Br)cc1	i	3.2µM	i	4.5µM	i	i
Cc1ccccc1NC(=O)c1nc2nccc(C)n2n1	i	i	nt	i	nt	i
COc1ccc(COC(=O)N/N=C/c2cccs2)cc1	?	nt	i	nt	i	nt
Cn1c(N)c(C(=O)CSc2ncn[nH]2)c(=O)n(C)c1=O	nt	i	i	i	i	i
CCC(CC)N1CCN(C(=O)c2cccc(Cl)c2)CC1	i	i	i	i	i	nt
CC(C)(C)C(=O)/C(=C\c1ccc([N+](=O)[O-])cc1)n1cncn1	?	2.24µM	nt	4.47µM	nt	i
Cc1ccc(C(=O)NCCc2ccncc2)cc1	i	i	i	i	i	i
O=c1[nH]nc(Sc2ncnc3sccc23)n1CCc1ccccc1	i	16µM	i	?	i	i
Nc1c(-c2ccccc2)cnc2cc(-c3ccccc3)nn12	i	2.8µM	i	?	i	i
COc1ccc(N=CC2=C(O)c3ccccc3C2=O)c(OC)c1	?	4µM	i	4µM	i	i
O=C(O)c1ccccc1NC(=O)c1cc2ccccc2oc1=O	?	13µM	nt	?	i	nt
Fc1ccc(NC(=S)NCc2ccccn2)cc1	i	10µM	i	?	i	i
O=C(/C=C/c1ccccc1Cl)Nc1cccc(O)c1	i	0.316µM	nt	2.51µM	i	i
O=C(NCc1cn(-c2ccccc2)nc1-c1ccccc1)c1ccc([N+](=O)[O-])cc1	i	?	nt	7.1µM	i	i
O=C(NCCc1ccc(F)cc1)C(=O)NCC1CCCN1S(=O)(=O)c1ccccc1 (configuration not stated)	nt	nt	i	nt	i	nt
CCN(CC(=O)Nc1ccc(NC(C)=O)cc1)C(=O)CN1C(=O)NC(C)(c2ccc3ccccc3c2)C1=O (configuration not stated)	nt	nt	i	nt	i	nt
COC(=O)c1ccc(NC(=S)NCCc2ccc(OC)cc2)cc1	i	7.9µM	i	?	i	i
Cc1ccc(CNC(=O)c2cc3c(C)nc4ccccc4c3o2)cc1	i	i	?	17.8µM	i	i
CCc1cc(-c2n[nH]c(=S)n2C(C)c2ccccc2)cs1 (configuration not stated)	i	i	i	i	i	i
SMILES	MBNL1-CUG inh	RORgamma inh	CtBP-E1A inh	Gal4-VP16 FLuc	Six1-Eya2 blk	CBFb RUNX1 block
CC(=O)c1ccc(N(CC(=O)NC2CCCC2)C(=O)CCC(=O)Nc2cc(C)on2)cc1	i	i	i	i	i	nt
COc1ccc(C(=O)O)cc1NC(=S)NC(=O)Cc1ccc(Cl)cc1	i	i	i	i	i	nt
COc1ccc(/C(O)=C(\C#N)c2nc3ccccc3n2C)cc1OC	i	7.1µM	i	18µM	i	i
NC(=O)c1ccccc1N/C=C/C(=O)c1cccs1	?	?	i	i	i	i
CC(=O)/C(=N/Nc1ccc(C)cc1)Sc1nnc(CCc2ccccc2)n1-c1ccccc1	nt	?	i	?	i	i
CC(Cc1cccs1)NC(=S)Nc1ccc(Cl)c(Cl)c1 (configuration not stated)	i	7.9µM	i	?	i	i
C=CCN1C(=O)/C(=C/c2ccc(-c3ccc(F)cc3)o2)SC1=S	i	?	i	i	i	nt
O=C(N/N=C\c1ccc[nH]1)C1COc2ccccc2O1 (configuration not stated)	i	11µM	i	?	i	i
